Reference: PubChem BioAssay (Tox21)
Results filed as inconclusive are left out. Entries that show only a call come without a potency. Unmarked numbers belong to inactive results. Calls of active or inactive are those of the source. Calls follow the shape of the dose curve; as a rule, active = well fitted cell-killing curve with a large enough effect in the repeat runs; inconclusive = weak or mixed curves, or effect the other way; inactive = flat fitted curve, though single readings scatter.

Assay: qHTS assay to identify small molecule antagonists of the retinoid acid receptor (RAR) signaling pathway - cell viability counter screen (AID 1159551); also: nearly all actives have a fitted effect of over 35% in size
Settings: C3RL4 cells viability, ATP luminescence (CellTiter-Glo), 6 h; series mostly up to 92.4 µM
Description: U.S. Tox21 Program National Center for Advancing Translational Sciences [NCATS] NIH Chemical Genomics Center [NCGC] U.S. Environmental Protection Agency [EPA] National Institutes of Environmental Health Sciences [NIEHS] National Toxicology Program [NTP] U.S. Food and Drug Administration [FDA] Tox21 Assay Overview: All-trans Retinoic acid (atRA) is the potent natural metabolite of retinol and plays an important role in normal embryonic development and maintenance of cellular phenotype in adult animals. atRA is the activating ligand for the retinoic acid receptors (RARs) which form heterodimers with retinoid X receptors (RXRs) on the retinoic acid response element (RARE). Through activation of the RAR/RXRs nuclear receptors, atRA regulates the transcription of a large number of protein-coding genes and regulatory RNAs. Intracellular levels of atRA are controlled by the retinol signaling pathway (RSP) that regulates the biosynthesis and catabolism of atRA to maintain physiological levels. Chemicals that interfere with the RSP can cause abnormal intracellular levels of atRA and therefore are potential developmental toxicants. To assess compounds for the potential adverse effect on embryonic development through interfering with retinol signaling, a cell-based RARE luciferase reporter gene assay was used. C3RL4 cell line (OARSA/CFSAN/FDA, Laurel, MD) was used to screen Tox21 10K compound library for identifying inhibitors of the RSP. Also cytotoxicity was assessed by determining the viability of cells based on the quantitation of ATP.
Tox21 Assay Protocol Summary: C3RL4 cells were seeded at 1,000/well in 4 uL of assay medium into white solid 1,536-well tissue culture plates (Greiner Bio-One North America Inc. Monroe, NC) using a Multidrop Combi (Thermo Scientific, Waltham, MA) dispenser. After incubation at 37 C and 5% CO2 for an overnight, 23 nL of compounds dissolved in DMSO, positive control or DMSO only were transferred by a Pintool station (Kalypsys, San Diego, CA). One ul of 1 uM (final concentration) of Retinol was added right after the compound addition by using a Flying Reagent Dispenser (FRD) (Aurora Discovery, San Diego, CA). After 6 hr incubation at 37 C and 5% CO2, 5 uL of CellTiter-Glo reagent (Promega Corporation, Madison, WI) was added to each assay plate using an FRD. Luminescence was quantified on a ViewLux plate reader (PerkinElmer, Waltham, MA) after 30 min incubation at room temperature.
Potency is read from the fitted curve at half-maximal effect.

SMILES	Potency	activity change, negative = cytotoxicity
Clc1cc(Cl)c(-c2c(Cl)c(Cl)cc(Cl)c2Cl)cc1Cl	inactive	–
CCCCCCCCCC(=O)N(C)C	inactive	–
Nc1cc(Cl)c([N+](=O)[O-])cc1O	inactive	–
CCCCN(C)C	inactive	–
CCCCCCCCCCCCCc1ccccc1	inactive	–
CCCC(C)CCC(C)=O (stereo not given)	inactive	–
O=Cc1ccc(F)cc1	inactive	–
Clc1ccccc1CN1CCc2sccc2C1	inactive	–
CC(C)(C)CC(C)(C)c1ccccc1O	54.8 µM (active)	–
COc1ccc(-n2nc(CCC(=O)N(C)O)cc2-c2ccc(Cl)cc2)cc1	inactive	–
C/C=C/c1ccc(OC)c(OC)c1	inactive	–
CCCCCCCCCCCCCCNCCO	inactive	–
CCCCCCCC/C=C\CCCCCCCC(=O)OCCOC(=O)CCCCCCC/C=C\CCCCCCCC	inactive	–
CC1=CP(=O)(c2ccccc2)CC1 (stereo not given)	inactive	–
O=S(=O)(O)CCCN1CCOCC1	inactive	–
CCOC(OCC)C(=O)c1ccccc1	inactive	–
COC(=O)[C@]1(C)CCC[C@@]2(C)[C@H]1CC=C1C=C(C(C)C)CC[C@@H]12	inactive	–
CCCC(=O)OCC(COC(=O)CCC)OC(=O)CCC	inactive	–
O=C1OC(=O)c2ccc3c4c(ccc1c24)C(=O)OC3=O	inactive	–
CC(C)(C)c1n[nH]c(=O)n(N)c1=O	inactive	–

SMILES	Potency	activity change, negative = cytotoxicity
CCCCCCCC/C=C/CCCOC(C)=O	inactive	–
CCOC(=O)C1=C(C)NC(C)=C(C(=O)OCC)C1c1ccccc1/C=C/C(=O)OC(C)(C)C	inactive	–
C[C@H]1O[C@@H](O[C@H]2[C@@H](O)C[C@H](O[C@H]3[C@@H](O)C[C@H](O[C@H]4CC[C@@]5(C)[C@H](CC[C@@H]6[C@@H]5C[C@@H](O)[C@]5(C)[C@@H](C7=CC(=O)OC7)CC[C@]65O)C4)O[C@@H]3C)O[C@@H]2C)C[C@H](O)[C@@H]1O	inactive	–
CCC1CCCCC1	inactive	–
COc1cccc(CCc2ccccc2OCC(CN(C)C)OC(=O)CCC(=O)O)c1 (stereo not given)	inactive	–
O=CC1CC1	inactive	–
C[Si](C)(C)Cl	inactive	–
CCOC(=O)COc1ccc(C)cc1	inactive	–
Oc1c(Br)cc(Br)c2cccnc12	inactive	–
COc1cc(C(C)C)c2c(c1)S(=O)(=O)N(COc1cc(=O)n3cccc(OCCN4CCCCC4)c3n1)C2=O	–	5.72% [at 19 µM]
CCO[Si](C)(C)OCC	inactive	–
CCOCOCC	inactive	–
CC(C)c1cccc(C(C)C)c1N1C(=O)c2ccc(O)cc2C1=O	61.1 µM (active)	–
CC(C)CCOCCC(C)C	inactive	–
CCCCCCOc1ccc(O)cc1	inactive	–
CC(=O)O[C@@H]1C[C@@H]2CC[C@@]1(C)C2(C)C	inactive	–
CSc1c(Cl)c(Cl)c(Cl)c(Cl)c1Cl	inactive	–
O=C1OC(=O)c2cccc3cccc1c23	inactive	–
CCc1cccc(CC)c1N(COC)C(=O)CS(=O)(=O)O	inactive	–
C[C@]12CC[C@H]3C(=CCc4cc(O)ccc43)[C@@H]1CCC2=O	inactive	–
